Experimental data taken from PubChem BioAssay (NCATS).
“And” between values parts separate entries of the source, which are not always exact repeats. Identical values can stand only once. Results filed as inconclusive are left out. Entries that show only a call come without a potency. Some structures have more than one record in an assay (separate samples or runs), and their calls can disagree. The source made the active and inactive calls. Calls follow the shape of the dose curve; as a rule, active = well fitted inhibition curve with a large enough effect; inconclusive = small, poorly fitted or top-dose-only effect; inactive = flat fitted curve, though single readings scatter.

Assays:
Experiment in all cases: qHTS profiling for inhibitors of Plasmodium falciparum proliferation (AID 504749); also: nearly all actives have a fitted effect of over 60% in size
Conditions in all cases: P. falciparum in erythrocytes, SYBR Green DNA, 72 h; series mostly up to 28.7 µM
CP250 = tested on: CP250
Outline: (§1)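 Three-day growth assay of blood-stage parasites in erythrocytes (0.3% parasitemia, 2.5% hematocrit) at 37 C, 5% CO2, quantified by SYBR Green DNA staining after overnight detergent lysis.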

CP252 = tested on: CP252
Outline: as §1

CP256 = tested on: CP256
Outline: as §1

CP260 = tested on: CP260
Outline: as §1

CP262 = tested on: CP262
Outline: as §1

CP265 = tested on: CP265
Outline: as §1

CP266 = tested on: CP266
Outline: as §1

CP268 = tested on: CP268
Outline: as §1

CP269 = tested on: CP269
Outline: as §1

CP291 = tested on: CP291
Outline: as §1

CP305 = tested on: CP305
Outline: as §1

CP315 = tested on: CP315
Outline: as §1

CP325 = tested on: CP325
Outline: as §1

CP329 = tested on: CP329
Outline: as §1

CP335 = tested on: CP335
Outline: as §1

DFO2036 = tested on: DFO2036
Outline: as §1

CP286 = tested on: CP286
Outline: as §1

CP297 = tested on: CP297
Outline: as §1

DIV14 = tested on: DIV14
Outline: as §1

DIV17 = tested on: DIV17
Outline: as §1
Potency is read from the fitted curve at half-maximal effect.

Row | Structure (SMILES) | Potency (CP250) | Potency (CP252) | Potency (CP256) | Potency (CP260) | Potency (CP262) | Potency (CP265) | Potency (CP266) | Potency (CP268) | Potency (CP269) | Potency (CP291) | Potency (CP305) | Potency (CP315) | Potency (CP325) | Potency (CP329) | Potency (CP335) | Potency (DFO2036) | Potency (CP286) | Potency (CP297) | Potency (DIV14) | Potency (DIV17)
1 | Cc1sc2ccccc2c1CC1=NCCN1 | inactive | inactive | inactive | inactive | inactive | inactive | inactive | inactive | inactive | inactive | inactive | inactive | inactive | inactive | inactive | inactive | – | – | – | –
2 | CC(N)Cc1ccc(O)cc1 (stereo unspecified) | inactive | inactive | inactive | inactive | inactive | inactive | inactive | inactive | inactive | inactive | inactive | inactive | inactive | inactive | inactive | inactive | inactive | inactive | inactive | inactive
3 | CN1C2CCC1CC(OC(c1ccccc1)c1ccc(Cl)cc1)C2 (stereo unspecified) | 10 µM (active) | 7.94 µM (active) | 7.08 µM (active) | 7.94 µM (active) | 5.36 µM (active) | 8.91 µM (active) | 13.5 µM (active) | 9.53 µM (active) | 9.53 µM (active) | 12 µM (active) | 12 µM (active) | – | 9.53 µM (active) | 13.5 µM (active) | 6.01 µM (active) | 11.2 µM (active) | 5.01 µM (active) | 8.49 µM (active) | 7.57 µM (active) | 7.57 µM (active)
4 | Cn1sc(Cl)cc1=O | inactive | inactive | inactive | inactive | inactive | inactive | inactive | inactive | inactive | inactive | inactive | inactive | inactive | inactive | inactive | inactive | inactive | inactive | inactive | inactive
5 | O=CC=O | inactive | inactive | inactive | inactive | inactive | inactive | inactive | inactive | inactive | inactive | inactive | inactive | inactive | inactive | inactive | inactive | inactive | inactive | inactive | inactive
6 | c1csc(C2(N3CCCCC3)CCCCC2)c1 | inactive | inactive | inactive | inactive | inactive | inactive | inactive | inactive | inactive | inactive | inactive | inactive | inactive | inactive | inactive | inactive | inactive | inactive | – | inactive
7 | COCC(C)N(C(=O)CCl)c1c(C)csc1C (stereo unspecified) | inactive | inactive | inactive | inactive | inactive | inactive | inactive | inactive | inactive | inactive | inactive | inactive | inactive | inactive | inactive | inactive | inactive | – | inactive | inactive
8 | CNC1(c2ccccc2Cl)CCCCC1=O (stereo unspecified) | inactive | inactive | inactive | inactive | inactive | inactive | inactive | inactive | inactive | inactive | inactive | inactive | inactive | inactive | inactive | inactive | inactive | inactive | 9.53 µM (active) and inactive | 13.5 µM (active)
9 | CC[N+](C)(CC)CCOC(=O)C(O)(c1ccccc1)c1ccccc1 | inactive | inactive | inactive | inactive | inactive | inactive | inactive | inactive | inactive | inactive | inactive | inactive | inactive | inactive | inactive | inactive | inactive | inactive | inactive | inactive
10 | O=P(O)(O)C(Cl)(Cl)P(=O)(O)O | inactive | inactive | inactive | inactive | inactive | inactive | – | inactive | inactive | inactive | inactive | inactive | inactive | inactive | inactive | inactive | inactive | inactive | inactive | inactive
11 | CC(C)(C)c1cc(O)ccc1O | 7.94 µM (active) | 8.91 µM (active) and inactive | 11.2 µM (active) | 6.31 µM (active) | 12 µM (active) and inactive | 11.2 µM (active) and 12.6 µM (active) | inactive | – | 13.5 µM (active) | 15.1 µM (active) | 13.5 µM (active) | inactive | – | inactive | 5.36 µM (active) | 8.91 µM (active) | 3.98 µM (active) | 12 µM (active) | 6.01 µM (active) and 12 µM (active) | 5.36 µM (active)
12 | C#CC(C)(O)CC (stereo unspecified) | inactive | inactive | inactive | inactive | inactive | inactive | inactive | inactive | inactive | inactive | inactive | inactive | inactive | inactive | inactive | inactive | inactive | inactive | inactive | inactive
13 | O=C/C=C/c1ccccc1 | inactive | inactive | inactive | inactive | inactive | inactive | inactive | inactive | inactive | inactive | inactive | inactive | inactive | inactive | – | inactive | inactive | inactive | inactive | inactive
14 | O=C1CN(O)C(c2ccccc2)=c2cc(Cl)ccc2=N1 | inactive | inactive | inactive | inactive | inactive | inactive | inactive | inactive | inactive | inactive | inactive | inactive | inactive | inactive | inactive | inactive | inactive | inactive | inactive | inactive
15 | CC(=O)O[C@H]1CC[C@H]2[C@@H]3CCC4=CC(=O)CCC4=C3C=C[C@]12C | inactive | inactive | inactive | inactive | inactive | inactive | inactive | inactive | inactive | inactive | inactive | inactive | inactive | inactive | inactive | inactive | inactive | inactive | inactive | inactive
16 | CCCCNCC(O)c1ccc(O)cc1 (stereo unspecified) | inactive | inactive | inactive | inactive | inactive | inactive | inactive | inactive | inactive | inactive | inactive | inactive | inactive | inactive | inactive | inactive | inactive | inactive | inactive | inactive
17 | COC1=CC=C2[C@H]3Cc4ccc(OC)c5c4[C@@]2(CCN3C)[C@H]1O5 | inactive | inactive | inactive | inactive | inactive | inactive | inactive | inactive | inactive | inactive | inactive | inactive | inactive | inactive | inactive | inactive | inactive | inactive | inactive | inactive
18 | CN1[C@@H]2CC[C@H]1CC(OC1c3ccccc3CCc3ccccc31)C2 (stereo partly specified) | – | 3.16 µM (active) | inactive | – | inactive | inactive | inactive | inactive | inactive | inactive | inactive | inactive | inactive | inactive | inactive | – | – | – | 1.81 µM (active) | 1.81 µM (active)
19 | N#CC(C#N)=Cc1cc(O)c(O)c(O)c1 | 11.2 µM (active) | – | – | 6.31 µM (active) | 15.1 µM (active) | – | 16.9 µM (active) | – | 10.7 µM (active) | – | – | – | – | – | 6.75 µM (active) | – | 10 µM (active) | 15.1 µM (active) | 13.5 µM (active) | 10.7 µM (active)
20 | O=c1c2ccccc2[se]n1-c1ccccc1 | – | inactive | inactive | inactive | inactive | – | inactive | inactive | inactive | inactive | inactive | inactive | inactive | inactive | – | – | – | inactive | – | –
21 | CCC1(c2ccccc2)C(=O)NC(=O)N(C)C1=O (stereo unspecified) | inactive | inactive | inactive | – | inactive | – | inactive | inactive | – | inactive | – | inactive | inactive | inactive | – | inactive | inactive | inactive | – | –
22 | CCCCCCCCCC(=O)O[C@H]1CC[C@H]2[C@@H]3CCC4=CC(=O)CC[C@]4(C)[C@H]3CC[C@]12C | inactive | inactive | inactive | – | inactive | inactive | inactive | inactive | inactive | inactive | inactive | inactive | inactive | inactive | – | inactive | – | inactive | inactive | inactive
23 | C=CCC1(C(C)CCC)C(=O)N=C(S)NC1=O (stereo unspecified) | inactive | inactive | inactive | inactive | – | inactive | inactive | – | – | – | – | – | – | – | inactive | inactive | inactive | – | – | –
24 | CCCN1CCCC2Cc3[nH]ncc3CC21 (stereo unspecified) | inactive | inactive | inactive | inactive | – | inactive | – | – | – | – | – | – | – | – | – | inactive | inactive | – | – | –
25 | [Cl-].[Cl-].[Hg+2] | inactive | – | – | – | inactive | – | inactive | – | – | – | – | – | – | – | – | 11.2 µM (active) | – | – | – | –
26 | c1ccc(C2(N3CCCC3)CCCCC2)cc1 | – | – | – | 8.91 µM (active) | – | – | inactive | – | – | – | – | – | – | – | 10.7 µM (active) | 10 µM (active) | 10 µM (active) | 15.1 µM (active) | 12 µM (active) | 15.1 µM (active)
27 | Oc1cccc[c]1[Hg][Cl] | – | 12.6 µM (active) | 11.2 µM (active) | 5.62 µM (active) | – | 10 µM (active) | 9.53 µM (active) | 7.57 µM (active) | 4.26 µM (active) | 10.7 µM (active) | 6.01 µM (active) | – | 12 µM (active) | 9.53 µM (active) | – | 5.62 µM (active) | 7.94 µM (active) | 13.5 µM (active) | 4.78 µM (active) | 5.36 µM (active)
